Test results published in the OligoGym collection.

molecular target: FKBPL; test: pooled miR-30 sensor sort-seq; sequence = guide strand; details: shRNA

First: TTCCTTCTCGCTAGTCTCCAGC
Second: TTGGCATGAAGGACAGTTCGTT
The sensor-assay potency score (higher = more potent) of the first is lower: -1.31 for the first, 0.00211 for the second.

Going from TTTCGGTAGGAGGGTCTCGGGG to ATGAAGGACAGTTCGTTCTGGA, the sensor-assay potency score (higher = more potent) rises from -1.79 to 0.322.

First: TAATCTGAATAACTGAATCAAG
Second: TTGAGTATGCTCTAGAATTTGG
The sensor-assay potency score (higher = more potent) of the first is lower: -1.19 for the first, -0.551 for the second.

Compared with TAGTTAGCTCTGTCCAGCCCTC, TGACACATGGACTCCAAGCATT is lower in sensor-assay potency score (higher = more potent): -1.24 for the first, -1.29 for the second.

Compared with ATCTTCTTGACAAAGCTCCCAT, TCTATCGCCAGCACCTTCTTGA is higher in sensor-assay potency score (higher = more potent): -0.554 for the first, 0.068 for the second.

First: TTCCTCACCTTGACACATGGAC
Second: TTCGGTAGGAGGGTCTCGGGGC
The sensor-assay potency score (higher = more potent) of the first is higher: -0.29 for the first, -0.399 for the second.

molecular target: FKTN; test: as above; details: shRNA

Compared with TAAACCTAGAGTGTGGTACTTC, TGCATTGTCGATACCATCCTAG is lower in sensor-assay potency score (higher = more potent): 0.175 for the first, -0.739 for the second.

First: TAGAGTGTGGTACTTCTTCTAC
Second: TTAACTGCACGCCACTGTGTGC
The sensor-assay potency score (higher = more potent) of the first is higher: -0.462 for the first, -1.27 for the second.

TAGACAAGTTCCACTGCTCAGC showed a sensor-assay potency score (higher = more potent) of -0.942.
